Screens deposited in PubChem BioAssay by National Center for Advancing Translational Sciences (NCATS).
Hits are enriched below; roughly 11% of the tested compounds scored in any of these assays.
NS1 function inh: qHTS Assay for Inhibitors of Influenza NS1 Protein Function | Potency, µM (highest dose often 46.1 µM), inactives show top-dose activity, positive = more growth | 270,000 tested, 0.4% active; calls by dose curve; also: actives are rising curves; nearly all actives have a fitted effect of over 50% in size
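OD600 was taken as the measure of yeast growth restored by compound in an NS1-expressing S. cerevisiae strain. Cells had been washed out of glucose medium and diluted 1:100 into galactose -URA medium, pH 6.0.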
Pf growth 96h: Primary qHTS for delayed death inhibitors of the malarial parasite plastid, 96 hour incubation. 320,000 tested, 6.9% active. Potency, µM (titrated, usually from 28.7 µM), for inactives: at the top dose activity change, negative = inhibition, actives largely listed as inhibitors. P. falciparum luciferase reporter growth, 96 h; also: % is scaled to controls: 0 for no effect and ±100 for the full control effect
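Plates of compound plus infected erythrocytes (2% hematocrit, 0.05% parasitemia final) incubate 96 hours, 37 C, 5% CO2. Detection reagent added; reduced luminescence from the parasites' luciferase reporter flags inhibition.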
AMA1-RON2 inh: qHTS for Inhibitors of AMA1-RON; Towards Development of Antimalarial Drug Lead: Primary Screen. Potency, µM (highest dose often 58.2 µM), without a hit: at the top dose activity change, negative = inhibition, actives largely listed as inhibitors. AlphaScreen AMA1-biotinylated RON2 peptide binding. 360,000 tested, 0.2% active. Plasmodium falciparum AMA1 (3D7) - RON2 peptide interaction;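 also: 0% = vehicle wells and -100% = peptide control; nearly all actives have a fitted effect of over 45% in size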
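AMA1 (3D7) with his tag at 25 nM final met compounds first, then biotinylated RON2 peptide at 25 nM; detection used donor plus acceptor beads, 10 µg/mL apiece, read by AlphaScreen after 30 min at room temperature.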
Pf growth 48h: Primary qHTS for delayed death inhibitors of the malarial parasite plastid, 48 hour incubation | P. falciparum luciferase growth in erythrocytes, 48 h | Potency, µM (top dose mostly 28.7 µM), for inactives: top-dose activity change, negative = inhibition, hits mostly inhibitors | 310,000 tested, 5.9% active; also: % is scaled to controls: 0 for no effect and ±100 for the full control effect
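Compounds are pin-transferred into medium, infected erythrocytes (2% hematocrit, 0.1% parasitemia final) are added, and plates sit one parasite generation at 37 C in 5% CO2. Detection reagent is then added and luminescence measured.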
Sm TGR block: qHTS Assay for the Inhibitors of Schistosoma Mansoni Peroxiredoxins. Potency, µM (series often up to 114 µM), inactives show at the top dose activity change, negative = inhibition, most hits filed as inhibitors. 360,000 tested, 3% active. purified TGR, DTNB reduction, TNB absorbance 405 nm. Schistosoma mansoni thioredoxin glutathione reductase (TGR), Q962Y6; also: % is scaled to controls: 0 for no effect and ±100 for the full control effect; nearly all actives have a fitted effect of over 60% in size
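First, TGR (20 nM dispensed) and NADPH were mixed with compound. Second, a 15 min room-temperature incubation followed. Third, further NADPH and then DTNB were added to start the reaction. Finally, TNB absorbance was monitored kinetically.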
* hit, by the source's call; i = inactive; u = inconclusive; x = not tested or not shown; [ ] = dose if it differs, or a comment. Unless noted, calls follow the shape of the dose curve; as a rule, active = well fitted curve in the direction sought with a large enough effect; inconclusive = small, poorly fitted or top-dose-only effect, or another doubt; inactive = no such curve, though single readings can be large; an effect the other way counts as inactive or inconclusive. Potency is read from the fitted curve at half-maximal effect.

SMILES | NS1 function inh | Pf growth 96h | AMA1-RON2 inh | Pf growth 48h | Sm TGR block
CCN(CC)CCC#CC1(O)c2ccccc2-c2ccccc21 | 3% | 3.3µM* | -4% | -10% | -15%
Nc1nc(Nc2cccc3ccccc23)nc(C2CCCC2=O)n1 (stereo not given) | -2% | 4% | x | 4% | -6%
C=CCn1c(C)cc(C(=O)CSc2nnc(-c3cccc(S(=O)(=O)N(CC)CC)c3)o2)c1C | u | u | -28% | 10µM* | 1%
O=C(c1ccc(CS(=O)(=O)c2ccc(Br)cc2)o1)N1CCN(c2ccc(F)cc2)CC1 | -3% | u | -5% | u | 0%
Cn1cccc1Cc1nnc(SCC(=O)Nc2ccc(Cl)cc2)n1-c1ccc(F)cc1 | -80% | -18% | -1% | u | -24%
CCn1c2ccccc2c2cc(NC(=O)CSc3nnc(C4CC4)n3Cc3ccco3)ccc21 | -7% | 10%[5.75 µM] | -6% | -44% | 7.9µM*
O=C(COc1ccccc1Cl)Nc1ccc(S(=O)(=O)Nc2ccccn2)cc1 | 11% | 25% | -16% | 3% | 0%
CCN(C(=O)c1cc2c(Cl)nc3ccccc3c2s1)c1cccc(Cl)c1 | x | x | x | x | -2%
S=c1nc2ccccc2c2nc(-c3ccccc3Cl)[nH]n12 | 7% | 1.7µM* | 104% | 1.5µM* | 2%
c1ccc(-c2ccc(CN3C[C@@H]4C(c5ccccc5)C5(c6ccccc6)CC4(C5)[C@H]3c3ccccc3)cc2)cc1 (stereo not given in full) | 8% | u | -3% | -4% | 0%
Clc1ccc2nncn2n1 | x | u | 2% | -12% | -3%
O=C(CSc1nnc(-c2cccnc2)n1Cc1ccco1)c1ccc(Br)cc1 | -32% | 12% | -9% | u | u
O=C(c1ccccc1Sc1cccc2ccccc12)N1CCOCC1 | -9% | u | -8% | 10µM* | 0%
O=C(Cc1ccccc1)Nc1cccc(N2C(=O)C=CC2=O)c1 | -24% | -25% | 9% | -2% | 0.45µM*
C=CCn1c(CSc2nnc(-c3ccccc3)n2C)n[nH]c1=S | 7% | -20% | 32% | u | 7%
COc1cc(C2CC(=O)N3CN(c4ccccc4C)CSC3=C2C#N)cc(OC)c1OC (stereo not given) | -15% | u | x | u | u
CS(=O)(=O)c1ccc2nc(NC(=O)c3ccc(NS(=O)(=O)c4cccc([N+](=O)[O-])c4)cc3)sc2c1 | 4% | u | 1% | u | -7%
CC1CCCCN1CCNC(=O)c1ccc(Cn2c(SCc3ccccc3)nc3cccnc32)cc1 (stereo not given) | x | x | x | x | 6%
CCc1ccc2nc(SCC(=O)N3CCCCC3)c(C#N)cc2c1 | x | x | 13% | x | x
COc1ccc(NC(=O)C(C)Sc2nnc3c4c(nc(-c5ccc(OC)cc5)n23)CC(C)(C)OC4)cc1 (stereo not given) | 0% | u | -2% | 2.9µM* | 0%
O=C(/C=C/c1ccco1)NCC1OCCc2ccccc21 (stereo not given) | -3% | 20% | 1% | 8% | 0.5µM*
Cc1nc([N+](=O)[O-])c(Br)n1CC(=O)c1ccc(Br)cc1 | -149% | u | 0% | x | 11µM*
CCOc1ccc(/C=C/C(O)=C2/C(=O)N(C)C3(C)CC2c2ccccc2O3)cc1OC (stereo not given) | x | 20% | -12% | 6.6µM* | -6%
CN1CCN(c2ccc(Cl)cc2NC(=O)/C=C/c2cccc(F)c2)CC1 | -4% | u | -3% | 9.3µM* | 1%
CCCCN(C(=O)c1ccc(NC(=O)C(C)C)cc1)c1ccccc1 | -4% | u | 2% | u | x
SMILES | NS1 function inh | Pf growth 96h | AMA1-RON2 inh | Pf growth 48h | Sm TGR block
CCn1c2ccccc2c2cc(NC(=O)c3cccc(OC)c3OC)ccc21 | u | 4.1µM* | -3% | -15% | 1%
CC(=O)OCCNc1cc(Sc2nc3ccccc3[nH]2)c2nonc2c1[N+](=O)[O-] | u | u | 0% | u | 0.32µM*
CN(C)CCn1c(N)nc2ccccc21 | -2% | 0% | 8% | 30% | -7%
Cc1ccc(CC2C(=O)N(C)C(=O)N(C)C2=O)s1 | 21% | 48% | -7% | 12% | 40µM*
Cc1ccc(Cl)cc1NC(=O)c1nnn(Cc2ccccc2)c1N | x | x | x | x | -9%
COc1ccc(OC)c(NC(=O)c2c(NCc3cccs3)sc3c2CCCC3)c1 | x | x | x | x | -23%
Nc1ncnc2c1ncn2[C@@H]1O[C@H](CNCC#Cc2ccccc2)[C@@H](O)[C@H]1O | x | x | 2% | x | x
CCCOc1ccc(C2C(C(=O)c3ccc(C)o3)=C(O)C(=O)N2CCN2CCOCC2)cc1OC (stereo not given) | 7% | u | 1% | 41% | 40µM*
c1ccc(-c2nc(NCc3ccco3)c3ccccc3n2)nc1 | -85% | 2.9µM* | -19% | 2.6µM* | -23%
COc1cc(OC)cc(-c2nnc(NC(=O)CCS(=O)(=O)c3ccccc3)o2)c1 | x | 5% | 62% | -3% | 32µM*
COc1ccc(NC(=O)CSc2nnc(Cc3cccn3C)n2-c2ccc(F)cc2)cc1OC | u | u | -7% | u | 45µM*
COc1ccc(NC(=O)CN(C)C(=O)c2ccc(-c3ccccc3Cl)o2)cc1 | x | 0.33µM* | -3% | 0.37µM* | -25%
Cc1ccc(N(CC(=O)NCCSCc2ccco2)S(=O)(=O)c2ccc(C)cc2)cc1 | -57% | 6.6µM* | -10% | u | 1%
C=CCNc1ncnc2c1[nH]c1ccccc12 | -15% | u | -3% | 13µM* | 4%
CCOC(=O)COc1nc(OC)nc(N2CCOCC2)n1 | 4% | 2.6µM* | -12% | -8% | -11%
O=C(Nc1ccccc1CC[N+](=O)[O-])N1CCN(c2ccccc2)CC1 | x | 12µM* | -23% | 10µM* | 2.2µM*
Cc1c(NC(=O)c2nn(CC(C)C)c(=O)c3ccccc23)c(=O)n(-c2ccccc2)n1C | x | u | 9% | -12% | -1%
COc1ccc(C(=O)N(C)CCCC2CCCC2)cc1OC1CCN(C(C)C)CC1 | 15% | 34% | 11% | 9% | 3%
COc1cccc(/C=C/C(=O)Nc2ccc3[nH]c(=O)[nH]c3c2)c1 | 6% | 8% | -7% | 5% | 1%
O=C(CSc1cccc[n+]1[O-])c1cc(Cl)ccc1Cl | x | 0.83µM* | 77% | u | 8%
COc1ccc(OC)c(NC(=O)c2cccc(C)c2[N+](=O)[O-])c1 | -7% | 1.7µM* | 0% | 9% | -7%[57.1 µM]
c1ccc(CN2CCN(C(c3ccccc3)c3ccccc3)CC2)cc1 | -8% | u | u | u | 4%
COC(=O)c1cc(C(=O)c2cc(F)ccc2O)cn2c(=O)c3c(C)c(C)sc3nc12 | -2% | 2.6µM* | -10% | 2.1µM* | u
c1ccc2c(c1)nc1n2CC2CON(C3CCCCC3)C12 (stereo not given) | 15% | 0% | 1% | 52% | 2%
